The panel holds about 79,000 compounds, 15% with a hit somewhere; the sample as a whole holds those more often. Activity calls are given as the source filed them. Rule as the data show it: active = growth inhibition above about 70%; inactive = the rest.
experiment: NCI Yeast Anticancer Drug Screen. Data for the cln2 rad14 strain (AID 165);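 also: 0% = growth equal to vehicle treated cultures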; conditions: S. cerevisiae cln2 rad14 strain, at 50.0 µM, stronger effect = higher value
Experimental: Growth inhibition of yeast strains with defined genetic alterations is measured as a screen for potential anti-cancer activity. Selected strains with alterations in DNA damage repair or cell cycle control were exposed to compounds and growth inhibition was measured relative to vehicle treated controls. The strain used in this assay is cln2 rad14

Question: Which growth inhibition does the source give for `O=C(CO)c1ccc(-c2ccccc2)cc1` here?
Answer: -12.7% (inactive)

Question: For `CC(=O)N/N=C1\NN(C(C)=O)C2(S1)C(=O)Nc1ccccc12` (stereo not given), which growth inhibition is on record?
Answer: 78.5% (active)

Question: With `CCC(CO)N1CNC(=S)NC1` (stereo not given) as the molecule, how does the growth inhibition read?
Answer: 0.8% (inactive)

Question: With `CC(=O)CCCCO` as the molecule, how does the growth inhibition read?
Answer: -8.55% (inactive)

Question: For `O=C1c2ccccc2C(=O)N1/N=C\c1ccc(O)cc1`, which growth inhibition is on record?
Answer: 12.9% (inactive)

Question: Which growth inhibition does the source give for `CC(=O)/C(C)=C\c1ccc(C(C)C)cc1` here?
Answer: -7.2% (inactive)

Question: With `c1ccc(CC[n+]2ccncc2)cc1` as the molecule, how does the growth inhibition read?
Answer: -10.2% (inactive)

Question: For `ClC(Cl)=C(c1ccccc1)c1ccccc1`, which growth inhibition is on record?
Answer: 7.15% (inactive)

Question: Which growth inhibition does the source give for `Cc1ccc(S(=O)(=O)OCC(C)C(c2ccccc2)c2ccccc2)cc1` (stereo not given) here?
Answer: -20.9% (inactive)

Question: With `O=[N+]([O-])C1CCC(N=Nc2c(O)ccc3ccccc23)CC1` (stereo not given) as the molecule, how does the growth inhibition read?
Answer: -27% (inactive)

Question: With `NNC(=O)Nc1ccccc1` as the molecule, how does the growth inhibition read?
Answer: -13.6% (inactive)

Question: With `CN=C(NC#N)NCc1ccccc1` as the molecule, how does the growth inhibition read?
Answer: 10.1% (inactive)

Question: With `O=C(Cl)CNS(=O)(=O)c1ccccc1` as the molecule, how does the growth inhibition read?
Answer: 15.8% (inactive)

Question: With `NC(=O)c1ccccc1NC(=O)C(=O)Cc1nc2ccccc2[nH]c1=O` as the molecule, how does the growth inhibition read?
Answer: 12.7% (inactive)

Question: For `CC(C)C/C(CC(=O)CCC(=O)Nc1ccccc1[N+](=O)[O-])=N\NC(=O)c1cc2ccccc2cc1O`, which growth inhibition is on record?
Answer: 26.2% (inactive)

Question: With `CC(=O)n1[nH]c(=O)n(-c2ccc(Cl)cc2)c1=O` as the molecule, how does the growth inhibition read?
Answer: 2.1% (inactive)

Question: Which growth inhibition does the source give for `CCOC(=O)/C(C)=C(/O)C(=O)OCC` here?
Answer: -7.05% (inactive)

Question: With `CCCCC1(CC)COC2(CCCC2)OC1` as the molecule, how does the growth inhibition read?
Answer: 3.2% (inactive)

Question: For `NNc1ncnc2cccc(Cl)c12`, which growth inhibition is on record?
Answer: -24.7% (inactive)

Question: For `Cc1cc(N=Nc2ccccc2)c2cccnc2c1N`, which growth inhibition is on record?
Answer: 11.6% (inactive)

Question: With `COCCCC12C=C(OC)C(=O)C=C1OC(c1cc(OC)c(OC)c(OC)c1)C2C` (stereo not given) as the molecule, how does the growth inhibition read?
Answer: -18% (inactive)

Question: For `NC(CCCCn1nnc2c(=O)[nH]cnc21)C(=O)O` (stereo not given), which growth inhibition is on record?
Answer: -36.9% (inactive)

Question: For `Cc1ccc(C(C)(CCC(=O)O)c2ccc(C)o2)o1`, which growth inhibition is on record?
Answer: 45.2% (inactive)

Question: Which growth inhibition does the source give for `C=CCOc1cc2c(cc1C(C)c1ccc(OCC)c(C)c1)OCO2` (stereo not given) here?
Answer: -70.5% (inactive)

Question: Which growth inhibition does the source give for `Cc1c(C)c(C)c2cc3c(C)c(C)c(C)c(C)c3cc2c1C` here?
Answer: -2.35% (inactive)

Question: With `CCCOC(=O)Nc1cccc(Cl)c1` as the molecule, how does the growth inhibition read?
Answer: -9.95% (inactive)

Question: With `COc1ccc2c(c1)CC1c3[nH]c4ccccc4c3CCN1C2` (stereo not given) as the molecule, how does the growth inhibition read?
Answer: 32.5% (inactive)

Question: Which growth inhibition does the source give for `CC(C)C(=O)OC1CCCCC1Cc1ccccn1` (stereo not given) here?
Answer: -17% (inactive)

Question: Which growth inhibition does the source give for `COc1cccc(C(OC(=O)c2ccccc2)c2nncc3ccccc23)c1OC` (stereo not given) here?
Answer: 5.9% (inactive)

Question: Which growth inhibition does the source give for `COC(=O)c1cc(C(=O)OC)cc([N+](=O)[O-])c1` here?
Answer: 20.4% (inactive)

Question: Which growth inhibition does the source give for `COCn1cnc2c(F)ncnc21` here?
Answer: -29.1% (inactive)

Question: For `CNCC1OC(OC)C2OC(C)(C)OC12` (stereo not given), which growth inhibition is on record?
Answer: -25.5% (inactive)

Question: Which growth inhibition does the source give for `CC1=C(Br)C(=O)C(C(C)C)=CC1=O` here?
Answer: -4.9% (inactive)

Question: With `COC(=O)c1c(-c2ccc3c(c2)OCO3)cn(C)c1C` as the molecule, how does the growth inhibition read?
Answer: -5.25% (inactive)

Question: With `CC(=O)OCC(COC(C)=O)C(C)=O` as the molecule, how does the growth inhibition read?
Answer: 21.6% (inactive)

Question: Which growth inhibition does the source give for `CCCCCCCCCCCCCCCCCC/C(CC)=N/Nc1ccc([N+](=O)[O-])cc1[N+](=O)[O-]` here?
Answer: -25.1% (inactive)

Question: Which growth inhibition does the source give for `CCOC(=O)Nc1nc2ccccc2n1CN1CCOCC1` here?
Answer: -14.9% (inactive)

Question: For `Cc1ccc(NCC(O)CN2CCCC2)cc1` (stereo not given), which growth inhibition is on record?
Answer: -26.4% (inactive)

Question: With `CSc1ccc(NC(=O)Oc2ccc(NC(C)=O)cc2)cc1` as the molecule, how does the growth inhibition read?
Answer: 14.4% (inactive)

Question: Which growth inhibition does the source give for `CCC(c1ccc(OC)cc1)c1cc2c(cc1OCCO)OCO2` (stereo not given) here?
Answer: 67.7% (inactive)
